# A selection: hits, their analogues and other compounds. The true share with any hit is near 3.9%.
# PrPC surface inh: inhibitors of human cell surface prion protein PrPC; P04156; TR-FRET read-out; inhibition, % at 13.8 µM; actives 0.43% (n = 370,000); in the data active means inhibition above about 24%; further: 0% = median of the test wells and 100% = reference compound wells
# SARS 3CLpro inh: SARS-CoV 3CLpro protease inhibition; inhibition, % at 6 µM; AID 1706; P0C6X7; recombinant SARS-CoV 3CLpro, quenched FRET peptide cleavage; actives 0.14% (n = 290,000); in the data active means inhibition above about 12%
# GDH-TPI inh: GDH-TPI coupled enzyme inhibition counter-screen. GDH-TPI coupled enzyme counterscreen, NADH absorbance. inhibition, % at 4.8 µM. actives 1.2% (n = 360,000). AID 588335; in the data active means inhibition above about 30%;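 further: 0% = DMSO wells and 100% = wells lacking the enzyme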
# Vc quorum ag-1: inducers of Vibrio cholerae quorum light production without autoinducers. V. cholerae BH1578 lux reporter, luminescence, 6 h. activation, % at 18.7 µM. actives 0.16% (n = 350,000). AID 588436; in the data active means activation mostly above about 9.7%, no sharp cut-off
# Mtb FBA inh: inhibitors of M. tuberculosis fructose-bisphosphate aldolase; actives 2.3% (n = 360,000); inhibition, % at 1 µM; P9WQA3; AID 588726; purified M. tuberculosis FBA, fluorescence read-out; in the data active means inhibition above about 27%;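 further: 0% = vehicle and 100% = reference inhibitor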
# Target sequence (P9WQA3 whole entry, looked up): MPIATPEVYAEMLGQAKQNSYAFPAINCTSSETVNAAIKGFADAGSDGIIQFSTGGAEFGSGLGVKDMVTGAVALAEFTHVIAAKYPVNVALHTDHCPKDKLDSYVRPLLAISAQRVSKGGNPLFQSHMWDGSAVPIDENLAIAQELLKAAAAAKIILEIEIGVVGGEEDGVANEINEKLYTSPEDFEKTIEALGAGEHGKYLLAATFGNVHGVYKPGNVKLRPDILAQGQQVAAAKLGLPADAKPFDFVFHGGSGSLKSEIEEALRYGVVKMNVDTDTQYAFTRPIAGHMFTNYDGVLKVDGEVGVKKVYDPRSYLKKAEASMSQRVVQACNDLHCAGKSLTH
# Vc quorum ag-2: induces V. cholerae light production without autoinducers | activation, % at 50 µM | V. cholerae BH1578 lux reporter, luminescence, 6 h | AID 602243 | shares compounds with Vc quorum ag-1 | 620 tested, under 10 active; call rule not given here
# HeLa tox: HeLa cell viability loss at 24 h; shares compounds with Vc quorum ag-1; CellTiter-Glo ATP luminescence; activity change, negative = cytotoxicity, % at 35 µM; 25 tested, under 10 active;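 active means signal drop with fitted half-maximal concentration at or below twice the highest valid dose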
# Starred values were filed as active, the others as inactive; i = inactive; nt = not tested or not shown; + = active, no number.
SMILES,PrPC surface inh,SARS 3CLpro inh,GDH-TPI inh,Vc quorum ag-1,Mtb FBA inh,Vc quorum ag-2,others
Cc1cccc(-c2cc3nc4c(c(N5CCC6(CC5)OCCO6)n3n2)CCCC4)c1,-4.3,4.7,7.8,1.4,1.9,-0.1,
CC(C)c1cccc(-c2csc(C(C)(O)c3cccc(F)c3)n2)c1 (stereo unspecified),2.2,nt,12.5,i,4.0,nt,
COc1ccc(-c2cc(C(=O)N3CCCCCC3)c3ccccc3n2)cc1OC,-2.8,nt,11.6,i,3.0,nt,
CC(C)CNC(=O)c1c2c(nc3ccccc13)-c1ccccc1CC2,1.6,2.6,8.9,16.7*,8.2,0.2,
COc1ccc(N2CC(C(=O)Nc3cc(C(F)(F)F)ccc3N3CCCC3)CC2=O)c(OC)c1 (stereo unspecified),3.8,nt,0.7,19.3,-1.8,4.9,
C[C@@H]1CN([C@H](C)CO)C(=O)c2cc(Br)cnc2O[C@H]1CN(C)C,3.0,nt,3.3,i,0.7,nt,
CC(C)CCOc1cccc(OCC(=O)N(C)C2CCS(=O)(=O)C2)c1 (stereo unspecified),-7.8,-2.0,0.6,6.6,3.5,2.1,
COC(=O)c1c(C)cc(C)c2c1CC(C)(C)C2=O,-4.5,-3.1,4.8,-0.5,0.8,nt,
CCC(CC)c1nnc(NC(=O)COc2ccc3c(C)cc(=O)oc3c2)s1,1.4,5.9,14.1,25.0,2.1,0.2,
CCCn1nnnc1SCC(=O)c1ccc2c(c1)OCCO2,0.0,4.9,-12.9,65.1*,-13.5,i,
COc1cccc(C(C)(O)c2nc(/C=C/c3ccccc3)cs2)c1 (stereo unspecified),-0.8,nt,7.1,0.4,-2.8,nt,
CCOC(=O)c1cnc2nc(C(F)(F)F)[nH]n2c1=O,0.1,-0.4,5.2,16.7*,8.2,0.4,
COc1ccccc1CNC(=O)COC(=O)c1n[nH]c2ccccc12,1.6,5.1,0.9,12.5,2.5,1.5,
Cc1ccc([C@H]2C[C@H](O)[C@@H](n3cc(C4CC4)nn3)CN2C(=O)c2cccs2)cc1,-5.9,nt,8.1,i,3.9,nt,
Cc1cc([N+](=O)[O-])nn1Cc1ccc(C(=O)N/N=C/c2ccc(F)cc2)cc1,-2.0,-1.7,-5.4,-0.6,0.8,nt,
COc1ccc(CCNC(=O)C(=O)NCC2CCCN2S(=O)(=O)c2ccc(OC)cc2)cc1 (stereo unspecified),4.5,nt,5.6,28.6*,-0.8,0.1,
Cc1ccc(SCc2nc(-c3cccnc3)no2)cc1,-4.7,-0.9,1.9,21.2*,3.0,-0.1,
COc1ccccc1N1CCN(CCCOc2ccc(F)cc2)CC1,-9.8,5.9,-8.5,12.5,0.3,0.0,
Cn1cccc1C(=O)OCc1cc(-c2ccco2)on1,2.1,nt,2.8,31.0*,-1.7,39.4,
Cn1ccc2c(-c3ccc(C(C)(C)C)cc3)cc3c(c21)C1CCC3C1 (stereo unspecified),-6.8,nt,nt,nt,2.6,nt,
COC(=O)c1ccc(-c2cc3onc(-c4ccccc4)c3c(=O)n2C)cc1,-3.6,nt,3.6,-0.8,2.3,nt,
Cc1ccc2nc(N3C(=O)CNC3=S)sc2c1,16.7,1.4,20.7,-0.6,-0.5,nt,
COc1cc(NC(=O)c2ccccc2)c(OC)cc1NC(=O)CN1C(=O)N(C)C2(CCCCC2)C1=O,-3.5,nt,4.2,14.3,-2.1,1.3,
Oc1ccc(-c2cn3c(n2)SCC3)cc1,-0.2,3.7,2.8,16.7*,3.5,0.5,
Cc1ccc(S(=O)(=O)N2CCN(C(=O)COC(=O)/C=C/c3ccc(F)cc3)CC2)c(C)c1,-4.2,nt,2.1,1.8,-5.0,0.0,
SMILES,PrPC surface inh,SARS 3CLpro inh,GDH-TPI inh,Vc quorum ag-1,Mtb FBA inh,Vc quorum ag-2,others
N#Cc1nc(-c2ccc(OCc3ccc(Cl)cc3)cc2)oc1NCc1cccnc1,3.4,1.5,12.9,16.7*,3.5,-0.2,
CCOC(=O)c1c(C)n(C)c2cc([N+](=O)[O-])c(O)c([N+](=O)[O-])c12,-6.2,-4.1,-5.2,4.2,4.0,nt,
COc1c(C)cccc1C(=O)Nc1ccc(OCC(=O)N2CCOCC2)cc1C,-5.8,4.5,3.2,10.8,-1.9,0.0,
N#Cc1cc2cc3c(cc2nc1Cl)OCCO3,2.0,nt,-9.0,-0.2,1.1,nt,
Clc1ccc2nc(-c3ccccc3)c(CC3CCCCC3)n2c1,-2.1,nt,nt,nt,2.2,nt,
COCCCNC(=S)NCCNc1nc2cc(C)cc(C)c2cc1C#N,-2.1,0.9,1.6,0.4,21.5,nt,
Clc1ccc(Cn2c(-c3cccnc3Cl)nc3ccccc32)cc1,-1.3,4.4,-1.2,0.0,2.4,nt,
Cc1ccc(C(=O)NCCN(C)C)c(C)c1,-0.4,2.1,7.0,nt,3.3,nt,
CCOC(=O)/C(=C/C=C/c1ccccc1)NC(=O)c1ccccc1,-4.5,0.3,30.0,i,0.9,nt,
O=C(Nc1nnc(C(F)(F)F)s1)C1COc2ccccc2O1 (stereo unspecified),1.9,-1.0,-15.6,19.2,3.2,0.9,
COc1cccc(Cl)c1NC(=O)N1CCc2c([nH]c3ccccc23)C1C(F)(F)F (stereo unspecified),-3.1,-0.2,-5.6,-0.6,-1.8,nt,
CN(C(=O)Cn1cc(C(F)(F)F)cc(Cl)c1=O)C1CCS(=O)(=O)C1 (stereo unspecified),2.6,nt,4.9,14.3,-2.1,1.0,
COc1ccc(OCC(O)Cn2cnc(-c3ccc(Br)cc3)c2)cc1 (stereo unspecified),-3.3,-3.9,0.6,-0.3,-1.9,nt,
C=CCn1c(-c2cc(OC)cc(OC)c2)n[nH]c1=S,-3.4,2.5,-2.2,22.2*,8.2,0.1,
CC12CCC(=O)N1C(C(=O)NNC(=O)COc1ccc(Br)cc1)CS2 (stereo unspecified),8.1,nt,-7.0,12.5,2.2,0.0,
Oc1ccccc1CNc1ccc(OC(F)(F)F)cc1,10.0,4.0,-6.9,-0.2,-0.4,nt,
COCCn1c(=N)c(S(=O)(=O)c2ccc(Br)cc2)cc2c(=O)n3ccccc3nc21,-4.6,1.6,3.1,0.0,4.5,nt,
CC(=O)c1ccc(NC(=O)C(C)Sc2nnc(-c3ccncc3)n2C2CC2)cc1 (stereo unspecified),-6.9,nt,3.0,i,-0.7,nt,
O=C(CSc1nnnn1-c1ccccc1)CSc1nnnn1-c1ccccc1,2.5,2.0,11.7,-4.2,-1.6,nt,
Cc1cc(C)c(S(C)(=O)=O)c(Oc2ccc(C(C)(C)C)cc2)n1,9.4,-1.5,3.5,12.5,8.1,0.1,
O=C(COC(=O)[C@H](Cc1c[nH]c2ccccc12)NC(=O)c1ccc(Cl)cc1)Nc1ccc2c(c1)OCO2,-1.7,0.6,-0.6,1.8,-1.8,-0.1,
O=C(COC(=O)C1CCN(c2ccc(C(F)(F)F)cn2)CC1)NC1CCCCC1,2.6,nt,-0.7,14.3,1.1,-0.3,
Cc1c(Cl)cccc1-n1cnc(=O)c2ccccc21,4.9,nt,7.5,2.6,2.4,nt,HeLa tox=-5.6
COc1ccc(-c2c(C#Cc3ccsc3)c3cc(-c4ccc(OC)nc4)ccc3n2C)cc1,4.8,nt,-7.0,i,1.4,nt,

# Assay outcomes (PubChem)
